Mito fusion act – blocks mitochondrial division or promotes mitochondrial fusion; S. cerevisiae fusion-defective mutant growth rescue, CellTiterGlo 48 h; Potency, µM (top dose mostly 46.1 µM), hits mostly activators; 320,000 tested, 0.23% active; AID 485298; also: nearly all actives have a fitted effect of over 45% in size
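Yeast fusion mutant, YPEG (non-fermentable carbon), compound, 48 h at 37C non-permissive; CellTiterGlo added, 10 min RT, luminescence read. Rescued growth = division inhibition.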
TDP43 rescue – TDP-43 toxicity inhibition in yeast. 410,000 tested, 1.8% active. TDP-43 expressing yeast growth rescue, BacTiter-Glo, 24 h. Potency, µM (doses to about 46.1 µM), most hits filed as activators. AID 652104; also: nearly all actives have a fitted effect of over 50% in size
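Yeast expressing TDP-43 (pregrown in raffinose, seeded at OD600=0.02 in galactose medium) exposed to compounds 24 hr at 30 deg C. Growth read by BacTiter-Glo luminescence; rescue of toxicity appears as increased signal.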
FUS suppressor – FUS proteinopathy suppression in yeast | S. cerevisiae FUS-expressing, growth rescue, OD600, 24 h | 390,000 tested, 0.24% active | AID 1347120 | Potency, µM (series often up to 76.6 µM), most hits filed as activators; also: nearly all actives have a fitted effect of over 55% in size
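S. cerevisiae expressing FUS from galactose induction served as the toxicity model. Growth after 24hr at 30C, read as absorbance at 600 nm, indicates suppression of toxicity; compounds dosed at several concentrations.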
Abeta yeast res – restores growth of yeast expressing A-beta42 peptide. yeast expressing A-beta42, growth rescue, OD600, 48 h; response scale: 0% DMSO, 100% iron-clioquinol control. Potency, µM (titrated, usually from 46.1 µM), hits mostly activators. 410,000 tested, 0.063% active; also: nearly all actives have a fitted effect of over 55% in size
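Yeast growth medium received pinned compounds, then yeast cells expressing toxic A-beta were added; plates incubated at 30 C for 48 hr. Growth read as absorbance at 600 nm, normalized to DMSO and equimolar FeCl3 plus clioquinol controls.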
aSyn rescue – inhibitors of alpha-synuclein toxicity in yeast; Yeast expressing alpha-synuclein, growth rescue, BacTiter-Glo, 24 h; Potency, µM (highest dose often 46.1 µM), most hits filed as activators; 370,000 tested, 0.14% active; also: nearly all actives have a fitted effect of over 65% in size
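Screening used galactose-induced yeast with toxic alpha-synuclein levels, exposed to compound for 24 hr at 30 deg C. Cell growth, read with BacTiter-Glo luminescence, gave the measured signal.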
Large screens that a line does not name were inactive. A selection: hits, their analogues and other compounds. The true share with any hit is near 2.2%. Calls follow the shape of the dose curve; as a rule, active = well fitted curve in the direction sought with a large enough effect; inconclusive = small, poorly fitted or top-dose-only effect, or another doubt; inactive = no such curve, though single readings can be large; an effect the other way counts as inactive or inconclusive.

CC[n+]1c(/C=C/C=C/N(C(C)=O)c2ccccc2)sc2ccccc21	FUS suppressor 18µM
Cc1ccccc1CS(=O)(=O)c1nnc([C@H](CC(C)C)NC(=O)OC(C)(C)C)o1	none
CC(C)(C)C(=O)Cn1c(=O)n(CCCCCC(=O)NCc2ccc3c(c2)OCO3)c(=O)c2sccc21	none (no result: Mito fusion act, aSyn rescue)
COc1ccc(S(=O)(=O)N2CCC(C(N)=O)(N3CCCCC3)CC2)cc1	none
CCN(CC)CCNC(=O)c1ccc2c(=O)n3nc(Nc4cccc(Cl)c4C)sc3nc2c1	none (no result: Mito fusion act, aSyn rescue)
Cn1ccc2cc(-c3ccc4ncnc(NCc5cccnc5)c4c3)ccc21	none (no result: TDP43 rescue, FUS suppressor, Abeta yeast res, aSyn rescue)
COc1ccc(C2=Nc3ccccc3N(C(=O)c3ccc(C)cc3)C2C(=O)NCc2ccccc2)cc1 (stereo not drawn)	none (no result: Mito fusion act)
Cc1cccc2sc(N(Cc3cccnc3)C(=O)c3cccs3)nc12	TDP43 rescue 32µM (no result: Mito fusion act, aSyn rescue)
CCCc1cnc(N2CCN(C(=O)c3ccccc3)CC2)nc1	TDP43 rescue 11µM
COc1cccc(Cn2c(NCc3ccc(C)cc3)nc3c2c(=O)n(C)c(=O)n3C)c1	none (no result: Mito fusion act, aSyn rescue)
O=C(Nc1ccccc1)C1Cc2c(-c3ccco3)ccnc2O1 (stereo not drawn)	TDP43 rescue 25µM, aSyn rescue inconclusive (no result: Mito fusion act)
C=C1C=C(C)n2ncc(C(=O)Nc3ccc(F)cc3F)c2N1	none (no result: Mito fusion act, TDP43 rescue, FUS suppressor, Abeta yeast res)
O=C(O)c1cc(C(=O)O)cc(N2C(=O)CSC2=S)c1	none
CCN(CC)C(=O)CCCOc1ccc(Cl)cc1Cl	TDP43 rescue 13µM
Nc1nc(CN2CCCCCC2)nc(Nc2ccccc2)n1	none
Clc1ccc(SCNc2ccccc2Cl)cc1	none
Fc1ccc(CSc2nnc(-c3ccncc3)o2)cc1	TDP43 rescue 13µM
CCCCCCOC(=O)c1ccc(N)cc1	TDP43 rescue 13µM
O=C(NCC1CCCO1)c1cc2c([nH]c3ccccc32)c(-c2cccc(Cl)c2)n1 (stereo not drawn)	TDP43 rescue 20µM, FUS suppressor inconclusive
CC1(C(=O)Nc2ccc3c(c2)OCCO3)CCN1C(=O)C1(c2ccc(Cl)cc2)CC1 (stereo not drawn)	TDP43 rescue 35µM (no result: Mito fusion act)
Cc1ccc(SCCNC(=O)/C=C/c2ccc([N+](=O)[O-])cc2)cc1	Mito fusion act 16µM
COc1cc2ncc3c(-c4ccccc4)nn(-c4ccc(C)cc4)c3c2cc1OC	TDP43 rescue 7.1µM (no result: Mito fusion act, aSyn rescue)
Cc1cccc(NC(=O)c2ccc(COc3ccccc3)o2)n1	TDP43 rescue inconclusive
CCOC(=O)c1ccc(NS(=O)(=O)c2ccc3[nH]c4c(c3c2)CCCCC4)cc1	FUS suppressor inconclusive, aSyn rescue inconclusive (no result: Mito fusion act)
Cc1ccc(NCSc2ccc(Cl)cc2)cc1	TDP43 rescue 7.1µM, Abeta yeast res inconclusive (no result: Mito fusion act)
Cc1ccc2c(c1)c1c3n2CCN(C(=O)C2CC2)C3CCC1 (stereo not drawn)	TDP43 rescue 28µM
COc1ccc(N2CCN(c3oc(/C=C/c4cc(OC)c(OC)c(OC)c4)nc3C#N)CC2)cc1	none (no result: Mito fusion act, aSyn rescue)
O=C(COc1ccccc1Cl)N1CCc2ccccc2C1	TDP43 rescue 13µM
Cn1c(SCc2ccccc2Cl)nnc1-c1cnccn1	TDP43 rescue 11µM
Cc1ccc(S(=O)(=O)N2CCN(c3cc(-c4cccs4)nc4ccccc34)CC2)cc1	none (no result: Mito fusion act, TDP43 rescue, FUS suppressor, Abeta yeast res)
Cn1ccc2c(-c3ccc(C(F)(F)F)cc3)cc3c(c21)C1CCC3O1 (stereo not drawn)	TDP43 rescue 8.9µM, Abeta yeast res inconclusive (no result: Mito fusion act)
Cc1ccccc1CSCCNC(=O)CCSc1ccccc1	TDP43 rescue 16µM, Abeta yeast res inconclusive
CCOC(=O)c1ccc2[nH]c3c(c2c1)CCCC3	TDP43 rescue 25µM
O=C(c1ccco1)N(Cc1cccnc1)c1nc2c(F)cccc2s1	none (no result: Mito fusion act, aSyn rescue)
O=C(N/N=C1/C(=O)c2cccc3cccc1c23)c1ccc(Cl)cc1	TDP43 rescue 18µM, Abeta yeast res inconclusive, aSyn rescue inconclusive

Bioassay records (PubChem BioAssay)
